Among the data in PubChem BioAssay (EPA / NIEHS) are outcome and AC50 values, retold here.

A short description of assay [1]: APR_HepG2_NuclearSize_24hr: Apredica 24-hour HepG2 Assay for Nuclear Size (AID 2282907). The note with it: high-content imaging, actives raise or lower the signal. A digest of the protocol: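 Compounds in DMSO (final 0.5%) were added to human HepG2 hepatoma cells at ten concentrations up to 200 uM for 24 hr. Fixed nuclei were stained with Hoechst 33342, and nuclear diameter was quantified from automated images.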

The nature of assay [2]: APR_HepG2_CellLoss_24hr: Apredica 24-hour HepG2 Assay for Cell Loss (AID 2282908).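 For AC50: fit in both directions so a hit may be cell loss or gain.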 The note with it: high-content imaging. Summed up: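 Cell number is quantified by fluorescence imaging of Hoechst 33342-stained nuclei following dosing at 0.39–200 uM in 0.5% DMSO. Curves are fitted in both directions from the DMSO baseline.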
A short description of assay [3]: APR_HepG2_MicrotubuleCSK_24hr: Apredica 24-hour HepG2 Assay for Microtubule CSK Stabilty (AID 2282909). The note with it: HepG2 microtubule cytoskeleton imaging, actives raise or lower the signal. Summed up: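 Steps: dose HepG2 for 24 h (0.39–200 uM, 0.5% DMSO); fix 30 min in 3.7% formaldehyde at room temperature; permeabilize; stain alpha-tubulin 60 min; image microtubule cytoskeleton at 20x. Signal change fitted in both directions relative to DMSO.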

Assay [4] can be described thus: APR_HepG2_MitoticArrest_24hr: Apredica 24-hour HepG2 Assay for Mitotic Arrest (AID 2282910). The note with it: high-content imaging, actives raise or lower the signal. Summed up: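 Compounds are dosed onto HepG2 cells across ten concentrations up to 200 uM for 24 hr. Cells are then fixed in 3.7% formaldehyde, permeabilised, and labelled for phospho-histone H3 and nuclei; images are scored by cell cycle analysis and fitted bidirectionally relative to DMSO.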

A short description of assay [5]: APR_HepG2_MitoMembPot_24hr: Apredica 24-hour HepG2 Assay for Mitochondrial Membrane Potential (AID 2282911). The note with it: imaging, actives raise or lower the signal. A digest of the protocol: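 Mitochondrial membrane potential imaged via MitoTracker Red CMXRos (250 nM, 30 min pre-fixation) in fixed HepG2 cells with Hoechst nuclear identification. Ten concentrations 0.39–200 uM, 24 h treatment, 0.5% DMSO; CCCP as positive control.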

Assay [6] is described as follows: APR_HepG2_MitoMass_24hr: Apredica 24-hour HepG2 Assay for Mitochondrial Mass (AID 2282912). The note with it: high-content imaging, actives raise or lower the signal. Summed up: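 The liver line HepG2 was dosed in duplicate across a 0.39–200 uM series, with final DMSO held at 0.5% v/v, and harvested at 24 hr. High-content imaging measured mitochondrial dye staining.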

Assay [7] in a line: APR_HepG2_p53Act_24hr: Apredica 24-hour HepG2 Assay for p53 Activation (AID 2282913).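 Note: p53 protein immunofluorescence averaged per cell in HepG2 with Hoechst nuclei.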 The note with it: high-content imaging, actives raise or lower the signal. A digest of the protocol:
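Fluorescence imaging of formaldehyde-fixed HepG2 cells labelled for p53 and with Hoechst, 24 h after dosing (0.39–200 uM, duplicate wells, 0.5% v/v DMSO). Signal fitted in both directions relative to DMSO.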

Assay [8] is described as follows: APR_HepG2_CellLoss_72hr: Apredica 72-hour HepG2 Assay for Cell Loss (AID 2282915). The note with it: high-content imaging. Summed up:
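Cell number comes from Hoechst 33342-labelled nuclei, imaged at 20x after 3.7% formaldehyde fixation. Dosing was 0.39–200 uM, ten concentrations in duplicate, 0.5% DMSO final, for 72 h. Bidirectional fit relative to DMSO baseline.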

The nature of assay [9]: APR_HepG2_P-H2AX_72hr: Apredica 72-hour HepG2 Assay for H2AX Phosphorylation (AID 2282916).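 Note: phospho-histone H2A.x immunostain intensity per cell marking DNA damage.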 The note with it: imaging, actives raise or lower the signal. A digest of the protocol:
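Following 72 hr treatment with 0.39–200 uM compound, HepG2 cells were formaldehyde-fixed, permeabilized and stained for phospho-H2A.x; signal was measured by high-content imaging and fitted bidirectionally against DMSO controls.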

Assay [10] can be described thus: APR_HepG2_MitoMembPot_72hr: Apredica 72-hour HepG2 Assay for Mitochondrial Membrane Potential (AID 2282917). The note with it: imaging, actives raise or lower the signal. Summed up:
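Membrane potential read by MitoTracker Red CMXRos (250 nM, 30 min, pre-fixation) fluorescence imaging of HepG2 after 72 hr exposure. Ten concentrations, 0.39–200 uM, duplicate wells, 0.5% DMSO; fitted in both directions against DMSO baseline.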

Assay [11] can be described thus: APR_HepG2_MitoticArrest_72hr: Apredica 72-hour HepG2 Assay for Mitotic Arrest (AID 2282918). The note with it: high-content imaging, actives raise or lower the signal. A digest of the protocol: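 High-content imaging of fixed human HepG2 cells after 72 h compound exposure (0.39–200 uM, duplicates, 0.5% DMSO); mitotic arrest scored from phospho-histone H3 and nuclear Hoechst staining relative to DMSO.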

Assay [12] is described as follows: APR_HepG2_MicrotubuleCSK_72hr: Apredica 72-hour HepG2 Assay for Microtubule CSK Stabilty (AID 2282919). The note with it: HepG2 microtubule cytoskeleton, high-content imaging, actives raise or lower the signal. Summed up:
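Read-out is tubulin fluorescence intensity from high-content imaging of HepG2 cells, with nuclei identified by Hoechst 33342. Treatment lasts 72 h at 0.39–200 uM, and curves are fitted bidirectionally against the DMSO negative control.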

Assay [13] can be described thus: APR_HepG2_P-H2AX_24hr: Apredica 24-hour HepG2 Assay for H2AX Phosphorylation (AID 2282920). The note with it: high-content imaging, actives raise or lower the signal. Summed up:
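High-content imaging of phospho-histone H2A.x immunofluorescence, nuclei counterstained with Hoechst 33342, in fixed HepG2 cells. Compounds ran 0.39–200 uM in duplicate for 24 h, final DMSO 0.5%. Signal change fitted both directions against DMSO.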

The nature of assay [14]: APR_HepG2_StressKinase_72hr: Apredica 72-hour HepG2 Assay for Stress Kinase (AID 2282921). The note with it: HepG2 stress kinase (phospho-c-Jun) imaging, actives raise or lower the signal. Summed up: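 Fluorescence intensity of Cy3-tagged anti-phospho-c-Jun antibody, quantified per cell from Hoechst-defined nuclei across six images per well, served as the read-out following 72 h exposure (0.39–200 uM, 0.5% v/v DMSO).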

A short description of assay [15]: APR_HepG2_StressKinase_24hr: Apredica 24-hour HepG2 Assay for Stress Kinase (AID 2282922). The note with it: HepG2 stress kinase (phospho-c-Jun) imaging, actives raise or lower the signal. A digest of the protocol:
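HepG2, 24 hr dosing, 0.39–200 uM in duplicate, 0.5% DMSO; formaldehyde fix (3.7%), 0.5% Triton X-100; anti-phospho-c-Jun + Cy3 secondary, Hoechst counterstain; ArrayScan imaging; bidirectional curve fit vs DMSO baseline.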

The nature of assay [16]: APR_HepG2_MitoMass_72hr: Apredica 72-hour HepG2 Assay for Mitochondrial Mass (AID 2282924).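 Note: MitoTracker Red CMXRos stain intensity per cell imaged as mitochondrial mass.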 The note with it: high-content imaging, actives raise or lower the signal. A digest of the protocol:
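HepG2, 72 hr cmpd, 10 conc 0.39–200 uM in dup, DMSO 0.5% v/v. MitoTracker Red CMXRos 250 nM 30 min pre-fix; formaldehyde 3.7% fix 30 min RT. HCS imaging, gain/loss fit vs DMSO.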

Assay [17] can be described thus: APR_HepG2_NuclearSize_72hr: Apredica 72-hour HepG2 Assay for Nuclear Size (AID 2282925). The note with it: high-content imaging, actives raise or lower the signal. Summed up:
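HepG2; cpd 0.39–200 uM, 10 conc, duplicate; 72 h; DMSO 0.5% v/v; fix 3.7% formaldehyde 30 min RT; Triton permeabilization; Hoechst 2 ug/mL; HCS imaging 20x; nuclear diameter; gain/loss fit vs DMSO.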

Assay [18] can be described thus: APR_HepG2_StressKinase_1hr: Apredica 1-hour HepG2 Assay for Stress Kinase (AID 2282906). The note with it: HepG2 stress kinase (phospho-c-Jun) imaging, actives raise or lower the signal. A digest of the protocol:
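HepG2 cells dosed 0.39-200 uM (0.5% DMSO) for 1 h, then formaldehyde-fixed. Stress kinase read by phospho-c-Jun immunofluorescence using high-content imaging; bidirectional fit vs DMSO.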

Assay [19] can be described thus: APR_HepG2_CellCycleArrest_72hr: Apredica 72-hour HepG2 Assay for Cell Cycle Arrest (AID 2282914). The note with it: high-content imaging, actives raise or lower the signal. Summed up: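 Read-out: nuclear DNA content from Hoechst 33342 high-content imaging (20x, six fields/well) after 3.7% formaldehyde fixation, fitted bidirectionally against DMSO. Treatment was 72 h in HepG2, ten concentrations 0.39–200 uM, duplicate, 0.5% DMSO.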

The source made the active and inactive calls. Rule for the calls: active = hit-call score of the fitted dose curve at least 0.9, where 1 is the maximum; inactive = score below 0.9.

Turning to `CCCN(CCC)C(=O)SCC`, the result in assay [1], in assay [2], in assay [3], in [4], in assay [5] and in [6] was inactive. Also, the outcome in assay [7], in assay [8], in assay [9], in assay [10], in assay [11] and in [12] was inactive. Also, the outcome in [13], in [14], in assay [15], in [16] and in assay [17] was inactive.
Regarding `COC(=O)c1cccc(C)c1S(=O)(=O)NC(=O)Nc1nc(OCC(F)(F)F)nc(N(C)C)n1`, the call in assay [18], in assay [1], in assay [2], in [3], in assay [4] and in assay [5] was inactive. Also, the molecule was called inactive in [6], in [7], in assay [8], in assay [9], in [11] and in assay [12]. Also, the molecule was called inactive in [13], in [14], in assay [15], in assay [16] and in assay [17]. For the same molecule, the AC50 in assay [10] is 1.33 µM (active).
`CCCCOC(=O)C(C)Oc1ccc(Oc2ccc(C(F)(F)F)cn2)cc1` (stereo unspecified): the result in [1], in assay [2], in assay [4], in [5], in [6] and in [7] was inactive. In addition, the call in assay [19], in [8], in assay [9], in assay [11], in assay [12] and in assay [13] was inactive. Further, the molecule was classed as inactive in [14] and in assay [17]. Moreover, the half-maximal activity concentration (AC50) in [10] was 34.9 µM (active).
In the case of `CCN(CC)C(=O)c1cccc(C)c1`, the call in assay [18], in [1], in assay [2], in [4], in [5] and in [6] was inactive. In addition, the outcome in assay [8], in assay [9], in assay [10], in [11], in assay [12] and in assay [13] was inactive. The outcome in assay [14] and in assay [17] was inactive.
Take `CC(=O)[C@H]1CC[C@H]2[C@@H]3CCC4=CC(=O)CC[C@]4(C)[C@H]3CC[C@]12C`: the molecule was called inactive in [1], in assay [5], in assay [10], in assay [12], in [14] and in assay [16]. The molecule was called inactive in assay [17]. The half-maximal activity concentration (AC50) in [2] was 101 µM (active); in assay [3] it was 104 µM (active); in assay [4] it was 100 µM (active); in [6] it was 106 µM (active); in [7], 94.1 µM (active); in assay [19] it was 165 µM (active). The AC50 in assay [8] was 95.6 µM (active); in assay [9], 94.1 µM (active); in [11], 81.6 µM (active); in assay [13], 116 µM (active).
With `N[C@@H](Cc1cc(I)c(Oc2ccc(O)c(I)c2)c(I)c1)C(=O)O`, the molecule was called inactive in [1], in assay [2], in assay [4], in [5], in [6] and in [7]. The result in [19], in [8], in [9], in [10], in assay [11] and in assay [12] was inactive. Further, the molecule was classed as inactive in [13], in assay [14] and in [17].
Consider `O=C(O)C1(C(=O)Nc2ccc(Cl)cc2Cl)CC1`, for which the call in assay [1], in [2], in assay [4], in [5], in assay [6] and in [7] was inactive. Moreover, the call in [8], in assay [9], in assay [10], in [11], in assay [12] and in [13] was inactive. The result in assay [14], in assay [15] and in assay [17] was inactive.

As usually defined, the AC50 is the concentration at which the activity in the assay is half-maximal.
